The subject of the assay is VDR:RXRa (NR concentration 270 nM, RXRa partner concentration 90 nM). As to the kind of experiment: PBM binding z-score (relative to random genomic background probes); higher = stronger binding; sequences stand for … in GC…GCGATTGACAGCGTAGAATGAAGG
The procedure: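 Protein-binding microarray (Agilent 4x180K custom design, double-stranded 60-nt probes: 5' GC cap, 34-nt variable region, 24-nt constant primer region; full probe sequence given). Purified or IVT nuclear receptor:RXRα heterodimers (3:1 NR:RXRα, mostly 270:90 nM) or homodimers were incubated for 1 h in PBS with 2% milk and no ligand, then detected with Alexa488 antibodies. Fluorescence from o1-orientation probes (~5 replicates averaged) was converted to z-scores against 500 random hg19 background probes. Variable regions are seed direct-repeat (DR0–DR5) sites, all their single-nucleotide variants and half-site ablations.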
With TCTTGTAGATCAAAGGTTAGGAAAGCCGAAGCCT, the PBM binding z-score is 0.697.
Under TCTAGCAGGCCAGAGGGTCAGTCAAGAGGTACGG stands 0.113.
Under CCTCGGAGGACAACAGGAGGTCTGAGCTGCCAGA stands -0.681.
Under CGTCAAAGTTCGACTAAGGTAACGTAAAGCACGC stands 1.83; under TAGCCTAGGTCAGTGGGCCAGTATAGTACGCATC, 0.148; under ATCGAAAGGCCGAGGTGAGTATAGAGAAAGGGAA, -0.47.
Consider ACTAGTAGTTGAGACGAGGGCAACCGATAGGTTG, for which the PBM binding z-score was 0.766.
To CGAACTAGGTCAAGGATAGTGAATCTCCGCACGC belongs 1.19.
Under GCGACTGGGGCTAAGCAGGTTACCATAAGGTTGG stands -0.0992; under CAAACTAGGTCACGAAAGGTCAAAGGCGAATGAC, 6.79.
In turn, TCATATAGGTAAATGCTAGGTGTAAGTCCGATCT came in with a PBM binding z-score of 0.772.
Under ACTCGGAGGACAAAGGTCAGATCTACGCCAGTGA stands 3.49.
Sequence GTACCAAGGTGAATACGTCGTTGATGAGTAGGCG had a PBM binding z-score of -0.262.
To ACAGACAGTTGATGAAGGTAACTCAGGCTATCAT belongs 0.101.
To CCAGACAGTTGAAAGGTAACTCAGTCTGGTACGC belongs 0.591; to AATACAGGGGCATCGTAGGCCAGAGTACGCACAG, 0.784.
As for CCTACTGGGCCAAAGGTAATTGATTCCAATGCTC, the PBM binding z-score is -0.387.
To CCGACTGGGGCATAAGGTTACTATAAGCCAGCCC belongs 0.306.
Under CCTCGGAGGACAGAAGGTCTGAGCTGTCCGCTTT stands -0.624; under CCTGCTAGCTCATGGTCAGCTAATCTACAGTATG, -0.366.
Under ATACCAAGGTGATCGTGAGGTCGTTGGTACTAAC stands 3.09; under CCAACTGGGCCACGAAAGGTCATTGATTCAGTGA, 4.26.
TCATATAGGGAAAGGTGAAAGTCGAACGATATGA displayed a PBM binding z-score of 0.965.
Under CGAACTATGTCATTGACAGGACAGTGAATAGTAA stands 0.154; under TTACCAAGGTGAAAGGTCGTTAATGCACGCCTTG, 2.95.
Sequence ACTAGTTGGTCAGCTGAGGTCTCACACAATTCGG returned a PBM binding z-score of 0.0458.
To TCTCGCAGGCCAGAGGGTCACTCAAGAGGTACGG belongs 1.79; to ACAGACAGGTGATGAAGGTCACTCAGGCTATCAT, 4.67; to TCTAGTAGATCAAAGGTTAAGAAAGCCGAAGCCT, 1.37.
Under AGGCAAAGTTCAGGACGAGGTAACGTAAAGCACG stands 2.67; under CCTACTGGGCCATCAGGTCATTAATATCAACGTT, 1.49; under CAAACTAGGTCACCAAAGGTCAAAGTCGAATGAC, 6.93.
To GTACCAAGGTGAATAGGTCGTTGCTGAGTAGGCG belongs 0.644; to TAGCCTAGGTCATTTAGGGGCCAGTATAGAAAGC, 3.03.
With CAAACTAAGTCAAGAGGTCAAAGTCCGCTTCCCG, the PBM binding z-score was 5.15.
To CTCTAAAGGTCGGTTGAGGTGAGTATACGGATAA belongs 2.42.
Under GCGACTGGGACATCAGCAGGTTACCATAACTTAA stands -0.302; under CCTCGGAGTACAACAGGAGGTCAGAGCTGCCAGA, 2.09.
For CCTCGGAGGACAGAAGGTCAGACCTGTCCGCTTT, the PBM binding z-score was determined as 1.05.
To CTACCAAGGTGAACAAGGTCGTTCATTACTATTC belongs 6.53.

The record behind these values is the supplement of paper PMC6555819.
